Laboratory results as given in PubChem BioAssay (NCATS).
Inconclusive results are not listed. Where a call stands in place of a potency, no number is given. Calls of active or inactive are those of the source. The call rests on the fitted dose curve; in most records, active means well fitted cell-killing curve with a large enough effect; inconclusive means small, poorly fitted or top-dose-only effect, or effect the other way; inactive means no such curve, though single readings can be large or run the other way.
Potency means the concentration at half of the fitted maximal effect.

Experiment: Viability qHTS for spleen associated tyrosine kinase inhibitor (SYKi) naive MV4-11 cells (AID 1963823); further: nearly all actives have a fitted effect of over 40% in size
Conditions: MV4-11 AML viability, CellTiter-Glo luminescence, 72 h; series mostly up to 45 µM
How it was run: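 qHTS, SYK inhibitor-naive MV4-11; 500 cells/well; 72 hr compound exposure, 37 C; CellTiter-Glo added, 10 min RT; luminescence read.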
In the case of `C=C1C[C@]23C[C@H]1CC[C@H]2[C@@]1(C)CCC[C@@]2(C)C(=O)O[C@@H]([C@@H]3O)[C@@H]12`, the Potency is reported as “inactive”. With `CNC(=O)c1ccccc1Nc1nc(Nc2ccc3c(c2OC)CCCC(N2CCN(CCO)CC2)C3)ncc1Cl` (stereo not drawn) the Potency was 0.366 µM (active). For `CC(=O)c1c(O)cc2c(c1C)C(=O)CC(O)C2` (stereo not drawn), the Potency was “inactive”. With `COC(=O)C1=CO[C@@H](O[C@@H]2O[C@H](CO)[C@@H](O)[C@H](O)[C@H]2O)[C@@H]2[C@@H](CO)[C@@H](O)C(O)[C@H]12` (stereo partly drawn) the Potency was “inactive”. With `O=C(NCc1nc2ccccc2c(=O)n1-c1ccc(F)cc1)Nc1ccc(Cl)c(C(F)(F)F)c1` the Potency was 23.1 µM (active). With `CC(C)C1=CCC(C)(O)C(OC2OC(CO)C(O)C(O)C2O)C1` (stereo not drawn) the Potency was “inactive”. For `CC1(C)C2CCC(CO[C@@H]3O[C@H](CO[C@@H]4OC[C@](O)(CO)[C@H]4O)[C@@H](O)[C@H](O)[C@H]3O)C1C2` (stereo partly drawn), the Potency was “inactive”. In the case of `N#C/C(=C1\Nc2ccccc2S1)c1ccnc(NCCc2cccnc2)n1`, the Potency is reported as 2.31 µM (active). With `C=C1CC2OC(=O)C(=C)C2C(OC(=O)/C(C)=C\C)CC2(C)OC1=CC2=O` (stereo not drawn) the Potency was 0.453 µM (active). With `Cc1ncc([N+](=O)[O-])n1C[C@H](O)CN1CCOCC1` the Potency was “inactive”. In the case of `C=C1C[C@]23C[C@H]1CC[C@H]2[C@@]12C=C[C@H](O)[C@@](C)(C(=O)O1)[C@H]2[C@@H]3C(=O)O`, the Potency is reported as “inactive”. For `CC(C)CN(CC(=O)N(CCCN1CCCC1=O)CC(N)=O)C(=O)CNCCc1ccccc1F`, the Potency was “inactive”. For `CC(O)CO[C@@H]1O[C@H](CO)[C@@H](O)[C@H](O)[C@H]1O` (stereo partly drawn), the Potency was “inactive”.
